Test results published in PubChem BioAssay (NCI).
The panel holds about 83,000 compounds, 20% with a hit somewhere; the sample as a whole holds those more often.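 Negative percent growth values reflect cell death: -40 means 40% of the cells present at the start died, and -100 means all died.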 Unmarked numbers belong to inactive results. Calls of active or inactive are those of the source. The calls were made as follows: active = growth percent below 10; inactive = the rest.

Assays:
Test in all cases: NCI-60 one-dose screen, 48 h (100 = growth as untreated, 0 = no growth, -100 = all killed)
Settings in all cases: 10 µM unless noted
[1] = system: SR leukemia
[2] = system: RPMI-8226 leukemia
[3] = system: OVCAR-8 ovarian
[4] = system: OVCAR-5 ovarian
[5] = system: OVCAR-4 ovarian
[6] = system: SK-OV-3 ovarian
[7] = system: IGROV1 ovarian
[8] = system: OVCAR-3 ovarian
[9] = system: NCI/ADR-RES ovarian
[10] = system: T-47D breast
[11] = system: BT-549 breast
[12] = system: MDA-MB-435 melanoma
[13] = system: SW-620 colon
[14] = system: MCF7 breast
[15] = system: HCT-116 colon
[16] = system: HCC-2998 colon
[17] = system: KM12 colon
[18] = system: HS 578T breast

Cc1cn(-c2cc(C(=O)Nc3cccc(-n4ccc5c(NC(=O)c6ccccc6)nccc54)c3)cc(C(F)(F)F)c2)cn1
growth [1]: -24.9% (active)
growth [2]: -51.7% (active)
growth [3]: 4.81% (active)
growth [4]: 35.6%
growth [5]: 75.7%
growth [6]: 13.1%
growth [7]: 7.51% (active)
growth [8]: -67.7% (active)
growth [9]: 4.71% (active)
growth [10]: 62.5%
growth [11]: 27.9%
growth [12]: -14.9% (active)
growth [13]: 13.4%
growth [14]: 7.18% (active)
growth [15]: -78.6% (active)
growth [16]: 12.7%
growth [17]: -25.6% (active)

O=C(Nc1ccc(-n2cc(-c3ccncc3)c(-c3ccc(O)c(Cl)c3)n2)cc1)c1ccc(Cl)c(Cl)c1
growth [1]: 18.6%
growth [2]: -27.7% (active)
growth [3]: 25.7%
growth [4]: 71.2%
growth [5]: 78.9%
growth [6]: 66.6%
growth [7]: 61.5%
growth [8]: 25.7%
growth [9]: 24.9%
growth [10]: 36.5%
growth [11]: 29.3%
growth [12]: 27.1%
growth [13]: 37.3%
growth [14]: 28.5%
growth [15]: 12.3%
growth [16]: 33.2%
growth [17]: 24.6%

COc1ccc(SC2c3ccc(O)cc3Oc3nc(N)c(C#N)c(N)c32)cc1 (centres undefined)
growth [1]: 59.9%
growth [2]: 96.7%
growth [3]: 98%
growth [4]: 129%
growth [5]: 92.9%
growth [6]: 120%
growth [7]: 74.3%
growth [8]: 88.1%
growth [9]: 98.8%
growth [10]: 85.4%
growth [11]: 30.7%
growth [12]: 87%
growth [13]: 105%
growth [14]: 90.7%
growth [15]: 94.9%
growth [16]: 92.7%
growth [17]: 65.5%

O=C(NCCNc1nccc(-c2c(-c3cccc(O)c3)nc3sccn23)n1)c1cc(N2CCOCC2)cc(C(F)(F)F)c1
growth [1]: 97.3%
growth [2]: 67%
growth [3]: 78.1%
growth [4]: 101%
growth [5]: 133%
growth [6]: 94%
growth [7]: 80.4%
growth [8]: 107%
growth [9]: 103%
growth [10]: 77.7%
growth [11]: 84.8%
growth [12]: 34.7%
growth [13]: 126%
growth [14]: 85.4%
growth [15]: 78.8%
growth [16]: 109%
growth [17]: 97.3%

O=C(O)c1cccc(S(=O)(=O)c2ccccc2)c1
growth [1]: 97.1%
growth [2]: 103%
growth [3]: 112%
growth [4]: 99%
growth [5]: 102%
growth [6]: 116%
growth [7]: 100%
growth [8]: 107%
growth [18]: 91.6%
growth [9]: 104%
growth [11]: 107%
growth [12]: 94.2%
growth [13]: 98.5%
growth [14]: 90.4%
growth [15]: 109%
growth [16]: 104%
growth [17]: 97.4%

O=C(Nc1ccc(-n2cc(-c3ccncc3)c(-c3ccc(O)c(Cl)c3)n2)cc1)c1cc(Cl)cc(Cl)c1
growth [1]: 14.8%
growth [2]: -19.5% (active)
growth [3]: 30.3%
growth [4]: 71.4%
growth [5]: 78.1%
growth [6]: 70.2%
growth [7]: 43.2%
growth [8]: 27%
growth [9]: 28.7%
growth [10]: 49.3%
growth [11]: 25.8%
growth [12]: 21.5%
growth [13]: 33.6%
growth [14]: 33.3%
growth [15]: 17.6%
growth [16]: 39.3%
growth [17]: 24.3%

ClC1c2ccccc2CCc2ccccc21
growth [1]: 89.2%
growth [2]: 92%
growth [3]: 94.7%
growth [4]: 86.4%
growth [5]: 85.9%
growth [6]: 91.2%
growth [7]: 72.5%
growth [8]: 100%
growth [9]: 116%
growth [10]: 74.6%
growth [11]: 93.8%
growth [12]: 110%
growth [13]: 101%
growth [14]: 92.1%
growth [15]: 72.7%
growth [16]: 107%
growth [17]: 109%

COc1ccc(-c2nn(-c3ccc(NC(=O)c4cc(Cl)cc(Cl)c4)cc3)cc2-c2ccncc2)cc1Cl
growth [1]: 50.7%
growth [2]: -11.6% (active)
growth [3]: 77.5%
growth [4]: 64.8%
growth [5]: 89.6%
growth [6]: 86.3%
growth [7]: 85.3%
growth [8]: 64.1%
growth [9]: 69.7%
growth [10]: 67.4%
growth [11]: 66.8%
growth [12]: 68.6%
growth [13]: 68.6%
growth [14]: 73.7%
growth [15]: 55.7%
growth [16]: 49.6%
growth [17]: 29.7%

c1ccc(OCC[P+](c2ccccc2)(c2ccccc2)c2ccccc2)cc1
growth [1]: 22.7%
growth [2]: 10.9%
growth [3]: 24.5%
growth [4]: 43.1%
growth [5]: 15.8%
growth [6]: 39.5%
growth [7]: 8.06% (active)
growth [8]: -31.5% (active)
growth [9]: 108%
growth [10]: 6.07% (active)
growth [11]: 19.6%
growth [12]: 4.66% (active)
growth [13]: 18.3%
growth [14]: 20%
growth [15]: 15.6%
growth [16]: 5.3% (active)
growth [17]: 14.9%

O=C(NCCNc1nccc(-c2c(-c3cccc(O)c3)nc3sccn23)n1)c1ccc(N2CCOCC2)c(C(F)(F)F)c1
growth [1]: 76.1%
growth [2]: 58.8%
growth [3]: 72.8%
growth [4]: 91.2%
growth [5]: 105%
growth [6]: 66.4%
growth [7]: 54.3%
growth [8]: 89.1%
growth [9]: 95.4%
growth [10]: 60.1%
growth [11]: 53.8%
growth [12]: 20.9%
growth [13]: 111%
growth [14]: 58.7%
growth [15]: 60.2%
growth [16]: 106%
growth [17]: 77.5%

O=C(Nc1ccc(-n2cc(-c3ccncc3)c(-c3ccc(O)c(Cl)c3)n2)cc1)c1ccc(Cl)c(C(F)(F)F)c1
growth [1]: 8.48% (active)
growth [2]: -26.9% (active)
growth [3]: 17.8%
growth [4]: 61.6%
growth [5]: 62.6%
growth [6]: 56%
growth [7]: 52.9%
growth [8]: 4.18% (active)
growth [9]: 18.5%
growth [10]: 39.8%
growth [11]: 14.9%
growth [12]: 16%
growth [13]: 26.7%
growth [14]: 20.9%
growth [15]: 9.26% (active)
growth [16]: 25.9%
growth [17]: 15%

O=[N+]([O-])c1cccc(C(c2ccccc2)c2ccccc2)c1
growth [1]: 78.3%
growth [2]: 82.9%
growth [3]: 98%
growth [4]: 85.6%
growth [5]: 98.2%
growth [6]: 95.6%
growth [7]: 84.5%
growth [8]: 98.3%
growth [9]: 95.8%
growth [10]: 83.2%
growth [11]: 106%
growth [12]: 99.5%
growth [13]: 87.7%
growth [14]: 106%
growth [15]: 65.6%
growth [16]: 92.5%
growth [17]: 87%

CC(=S)Nc1ccccc1
growth [1]: 103%
growth [2]: 99.7%
growth [3]: 94.5%
growth [4]: 99.8%
growth [5]: 95.4%
growth [6]: 87.6%
growth [7]: 89.8%
growth [8]: 101%
growth [18]: 98.7%
growth [9]: 100%
growth [10]: 100%
growth [12]: 99.4%
growth [13]: 96.8%
growth [14]: 95%
growth [15]: 104%
growth [16]: 105%
growth [17]: 106%

O=[N+]([O-])c1ccccc1NC1c2ccccc2Oc2ccccc21
growth [1]: 2.25% (active)
growth [2]: 69.5%
growth [3]: 72.9%
growth [4]: 76.8%
growth [5]: 98.7%
growth [6]: 76.9%
growth [7]: 49.3%
growth [8]: 3.28% (active)
growth [9]: 31.4%
growth [10]: 76.5%
growth [11]: 54.8%
growth [12]: -47.7% (active)
growth [13]: 19.8%
growth [14]: 57.1%
growth [15]: 30.3%
growth [16]: 66%
growth [17]: 26.3%

OC(COc1ccccc1Cl)CN1CCN(c2ccc(Cl)cc2)CC1 (centres undefined)
growth [1]: 92.3%
growth [2]: 86.6%
growth [3]: 104%
growth [4]: 81.9%
growth [5]: 91.7%
growth [6]: 114%
growth [7]: 96%
growth [8]: 106%
growth [9]: 115%
growth [10]: 101%
growth [11]: 89.9%
growth [12]: 105%
growth [13]: 108%
growth [14]: 90.2%
growth [15]: 96.4%
growth [16]: 102%
growth [17]: 100%

C/C(=N/NC(=O)Cn1c2ccccc2c2ccncc21)c1cccs1
growth [1]: 83.3%
growth [2]: 87.4%
growth [3]: 92.8%
growth [4]: 112%
growth [5]: 99.8%
growth [6]: 102%
growth [7]: 90.6%
growth [8]: 103%
growth [9]: 101%
growth [10]: 96.4%
growth [11]: 104%
growth [12]: 110%
growth [13]: 103%
growth [14]: 102%
growth [15]: 100%
growth [16]: 96.9%
growth [17]: 101%

O=C1C(Cl)=C(Nc2ccccc2)C(=O)C(Cl)=C1Nc1ccccc1
growth [1]: 111%
growth [2]: 107%
growth [3]: 103%
growth [4]: 112%
growth [5]: 115%
growth [6]: 108%
growth [7]: 110%
growth [8]: 119%
growth [9]: 102%
growth [10]: 98.4%
growth [11]: 112%
growth [12]: 104%
growth [13]: 107%
growth [14]: 105%
growth [15]: 112%
growth [16]: 116%
growth [17]: 116%
